From PubChem BioAssay (NCI)
About 83,000 compounds went through this panel and 20% of them were active in at least one assay; those are over-represented in the sample as a whole.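 Results are percent growth after 48 hours of single-concentration exposure. 100 means growth as in untreated cells, lower positive values show inhibition; negative values down to -100 show cell death.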 Calls of active or inactive are those of the source. Rule for the calls: active = growth percent below 10; inactive = the rest.

test system: M14 melanoma; assay: NCI-60 one-dose screen, 48 h (100 = growth as untreated, 0 = no growth, -100 = all killed); conditions: 10 µM unless noted

For `CCOc1cccc(/C(N)=N/C(N)=N/c2nc3ccccc3s2)c1`, which growth is on record?
Its growth is 93.2% (inactive).

`O=C(CCl)Nc1ccc(NC(=O)c2cc(Cl)ccc2O)c(Cl)c1` was tested. Which growth did it give?
The growth was 76.6% (inactive).

Which growth does the source give for `Clc1ccc(CSc2nnc(-c3ccc(Cl)cc3)n2-c2ccccc2)cc1` here?
Its growth is 85.4% (inactive).

How did the growth turn out when `CC(C)(C)OC(=O)NCc1ccc(CNc2c([N+](=O)[O-])cnc3ccccc23)cc1` was run?
Its growth is 76% (inactive).

For `NS(=O)(=O)c1ccc(Nc2nc(N/N=C/c3ccc4c(c3)OCO4)nc(Nc3ccccc3)n2)cc1`, which growth is on record?
Its growth is 38.7% (inactive).

How did the growth turn out when `Cc1cc(=O)oc2cc(OCCCOc3ccc(/C=C/C(=O)Nc4ccc(Br)cc4)cc3)ccc12` was run?
The growth was 84% (inactive).

`CNC(=O)c1cc(N2CCc3cc(NC(=O)Nc4ccc(N5CCOCC5)c(C(F)(F)F)c4)ccc32)ccn1` was tested. Which growth did it give?
Its growth is 17% (inactive).
